assay: probe aLefty2 binding to arrayed compounds – biochemical, biotinylated probe, 635/667 nm fluorescence, primary screen (AID 1094); conditions: small-molecule microarray, higher = more signal;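 further: score merges spot fluorescence near 667 nm with spot signal-to-noise ratio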

SMILES	composite z-score
C[C@@H]1CC[C@H]2C(=O)N3[C@@H](CC[C@@H](C)[C@@H]3c3cccc(N4CCOCC4)c3)C(=O)N2[C@H]1c1cccc(N2CCOCC2)c1	-0.275
O=C1c2ccccc2[C@](Cc2ccccc2I)(C(=O)O)[C@H](c2ccc(CO)cc2)N1C1CCCCC1	0.143
COCCCNC(=O)[C@@]1(c2ccc([N+](=O)[O-])cc2)CC(=O)N(C2CCCCC2)[C@@H]1c1ccc(CO)cc1	-0.509
C=C(C(=O)CC[C@H](OC(=O)c1ccccc1-c1ccccc1C(=O)O)c1ccc(CO)o1)C(C)C	-0.19
CSCC[C@@H]1NC(=O)CC=C[C@@H](C)COC(=O)[C@H](CCSC)NC(=O)CC=C[C@@H](C)COC1=O	-0.137
CC1=C([C@H](O)CCc2ccccc2)[C@H](CO)[C@@H]2C(=O)N(Cc3ccccc3)C(=O)[C@@H]2C1	0.0769
CO[C@H]1COC(=O)[C@@H](C)NC(=O)CC=C[C@@H](C)[C@H](OC)COC(=O)CC=C[C@@H]1C	-0.28
CC(C)NC(=O)[C@@]1(Cc2ccccc2I)c2ccccc2C(=O)N(C2CCCCC2)[C@H]1c1ccc(CO)cc1	0.261
O=C1O[C@@H](c2ccccc2)[C@@H](c2ccccc2)N2[C@@H](c3ccccc3OCCO)[C@]3(C(=O)Nc4ccc(C#CC5=CCCCC5)cc43)[C@@H](C(=O)O)[C@H]12	0.0748
O=C1O[C@@H](c2ccccc2)[C@@H](c2ccccc2)N2[C@@H](c3ccc(OCCO)cc3)[C@]3(C(=O)Nc4ccc(C#CCCO)cc43)[C@@H](C(=O)N3CCN(c4ncccn4)CC3)[C@H]12	-0.124
CC(=O)NCCCC[C@@H]1NC(=O)[C@@H]2C[C@H](C(=O)NCCCCCCN(C)C)[C@H](c3ccc(O)cc3)N2C1=O	0.691
O=C(NCc1ccccc1)[C@@]1(CCS(=O)(=O)c2ccccc2)COC(c2ccc(OCCCO)cc2)=N1	0.167
O=C1O[C@@H](c2ccccc2)[C@@H](c2ccccc2)N2[C@@H](c3ccc(O)cc3)[C@]3(C(=O)Nc4ccccc43)[C@@H](C(=O)N3CCN(c4ncccn4)CC3)[C@H]12	-0.12
COc1ccc(C(O)C2C=CC3C(=O)N(C)C(=O)C3N2N2CCCCC2)cc1OCc1ccccc1 (stereo unspecified)	0.491
COc1cc([C@@H]2N[C@H](C(=O)O)Cc3c2[nH]c2ccccc32)cc(OC)c1OC	-0.123
COCCOC(=O)N1C(=O)[C@@]2(c3cc(C#CC4=CCCCC4)ccc31)[C@H](C(=O)NC[C@H](O)c1ccccc1)[C@H]1C(=O)O[C@H](c3ccccc3)[C@H](c3ccccc3)N1[C@@H]2c1ccccc1OCCO	0.306
COc1ccc(CCNC(=O)[C@@]2(c3ccc([N+](=O)[O-])cc3)CC(=O)N(C(C)C)[C@@H]2c2ccc(CO)cc2)cc1	0.11
CC(=O)NCCCC[C@@H]1NC(=O)[C@H]2C[C@@H](C(=O)NCCCCCCN(C)C)[C@@H](c3ccc(O)cc3)N2C1=O	-0.0391

SMILES	composite z-score
NC(=O)NCC#Cc1ccc2c(c1)[C@]1(C(=O)N2)[C@H](c2ccccc2OCCO)N2[C@H](c3ccccc3)[C@H](c3ccccc3)OC(=O)[C@H]2[C@@H]1C(=O)N1CCN(c2ncccn2)CC1	0.276
CO[C@H]1COC(=O)CC=C[C@H](C)[C@@H](OC)COC(=O)CC=C[C@@H]1C	-0.169
CN(C)C(=O)[C@@]1(Cc2ccccc2N=[N+]=[N-])N=C(c2ccc(OCCCO)cc2)O[C@H]1c1ccccc1CN=[N+]=[N-]	0.839
O=C(CS)NCCCCCNC(=O)[C@H]1C[C@H]2C(=O)N3CCC[C@H]3C(=O)N2[C@H]1c1ccc(O)cc1	-0.0961
Cc1ccccc1C(O)C1C=CC2C(=O)N(c3ccccc3)C(=O)C2N1Nc1ccc(C#N)cc1 (stereo unspecified)	0.854
COC(=O)[C@@]1(Cc2ccccc2N=[N+]=[N-])N=C(c2ccc(OCCCO)cc2)O[C@H]1c1ccccc1CN=[N+]=[N-]	0.0641
CCCCCCc1nc(C2CC2)c(C)c2c1[Si](C(C)C)(C(C)C)OC2	-0.0591
C[N+](C)(C)CCCC[C@@H]1NC(=O)[C@H]2C[C@@H](C(=O)NCc3ccc(F)cc3)[C@@H](c3cccc(OCCO)c3)N2C1=O	-0.166
CCCNC(=O)[C@@H]1c2ccccc2C(=O)N(Cc2cc(F)cc(C(F)(F)F)c2)[C@H]1c1ccc(CO)cc1	0.0465
C#CCCCON=C1C[C@@H](O)[C@@H](O)[C@@H]2[C@@H]3C(=O)N(Cc4ccc5c(c4)OCO5)C(=O)[C@@H]3CC[C@H]12	-0.0835
Cc1ccc([C@@H]2CC=C(C(=O)O)[C@H](c3ccccc3)N2S(=O)(=O)c2ccc(C)cc2)cc1	0.755
C=CCNC(=O)[C@H]1[C@@H]2C(=O)O[C@@H](c3ccccc3)[C@@H](c3ccccc3)N2[C@@H](c2ccc(O)cc2)[C@]12C(=O)Nc1ccc(C#CCNC(N)=O)cc12	-0.282
O=C(NCC(F)(F)F)[C@@H]1c2ccccc2C(=O)N(Cc2ccccc2Cl)[C@H]1c1ccc(CO)cc1	-0.605
C=C[C@H](OC)[C@@H](OC(=O)Nc1ccc(SC)cc1)c1ccc(OC)c(O)c1	-0.0986
C=CC[C@]1(C(=O)OC)N=C(c2ccc(OCCCO)cc2)O[C@H]1c1ccccc1CN=[N+]=[N-]	0.4
COC(=O)Cn1c(C(=O)N2CCCC2)cc2c1C[C@H]1CN(C(=O)c3ccccc3)[C@@](Cc3ccccc3)(C(=O)OC)[C@@H]21	0.302
Cc1ccc(S[C@]2(C(=O)NCCCN(C)C)CC(=O)N(Cc3ccccc3)[C@@H]2c2ccc(CO)cc2I)cc1	0.373
C#CCCCON=C1C[C@@H](O)[C@@H](O)[C@@H]2[C@@H]3C(=O)N(Cc4ccc5c(c4)OCO5)C(=O)[C@@H]3CC[C@@H]12	-0.0367

Source: PubChem BioAssay
